The results in this text go back to publication PMC7862700, “An all-to-all approach to the identification of sequence-specific readers for epigenetic DNA modifications on cytosine”.

Experiment in all cases: DAPPL (digital affinity profiling via proximity ligation, sequencing); 10 mM Tris-HCl pH 7.5, 50 mM NaCl, 1 mM DTT, 4% glycerol, room temperature, 30 min; GST-TFs on glutathione beads, 16-mer random dsDNA library, 0.1% formaldehyde crosslink after washing; high values mean tight binding
One test concerns the target T1, FLI1 (Homo sapiens, UniProt Q01543 1-452).
T1 sequence: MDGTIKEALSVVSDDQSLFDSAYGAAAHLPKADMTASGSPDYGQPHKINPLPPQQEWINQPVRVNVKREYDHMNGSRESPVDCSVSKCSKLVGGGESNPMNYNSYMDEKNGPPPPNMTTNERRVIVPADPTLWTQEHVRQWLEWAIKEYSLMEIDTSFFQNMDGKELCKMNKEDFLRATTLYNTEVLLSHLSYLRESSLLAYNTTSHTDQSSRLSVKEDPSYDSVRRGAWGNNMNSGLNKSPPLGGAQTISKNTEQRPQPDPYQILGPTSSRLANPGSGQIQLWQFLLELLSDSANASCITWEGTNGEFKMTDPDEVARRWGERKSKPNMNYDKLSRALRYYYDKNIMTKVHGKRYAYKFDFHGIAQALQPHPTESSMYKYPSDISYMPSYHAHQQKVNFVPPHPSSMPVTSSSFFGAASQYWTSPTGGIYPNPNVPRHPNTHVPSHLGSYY
The note with it: protein: recombinant; tags: N-terminal GST; dsDNA, one strand shown. In short, it runs like this: (§1)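 Sequencing on an Illumina NextSeq500 followed washing, crosslinking with 0.1% formaldehyde, proximity ligation (BsaI/T4 ligase, 1 h, 37 °C) and PCR amplification of pools that had been incubated for 30 min at room temperature with 200 nmole of a random double-stranded 16-mer DNA library in Tris/NaCl/DTT/glycerol buffer. Each pool held DNA-barcoded human transcription factors, expressed in yeast as GST fusions and captured on glutathione beads, plus a tag-only sample. Binding signal is a hexamer's read frequency for a factor divided by its frequency in the tag-only sample.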

The target of a further test is T2, ELK1 (Homo sapiens, UniProt P19419 1-428).
T2 sequence: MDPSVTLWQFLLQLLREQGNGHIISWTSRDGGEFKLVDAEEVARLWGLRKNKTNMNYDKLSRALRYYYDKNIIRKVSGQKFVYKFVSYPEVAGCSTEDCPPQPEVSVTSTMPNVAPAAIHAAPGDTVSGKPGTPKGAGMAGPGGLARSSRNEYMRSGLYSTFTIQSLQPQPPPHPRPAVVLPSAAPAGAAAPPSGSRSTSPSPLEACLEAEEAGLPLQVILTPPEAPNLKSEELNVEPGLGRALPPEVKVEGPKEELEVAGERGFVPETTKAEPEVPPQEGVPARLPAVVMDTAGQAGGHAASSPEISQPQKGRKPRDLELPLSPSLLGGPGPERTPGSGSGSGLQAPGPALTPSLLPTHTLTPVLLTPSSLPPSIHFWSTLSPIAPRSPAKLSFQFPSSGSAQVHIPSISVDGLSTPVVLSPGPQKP
The note with it: protein: recombinant; tags: N-terminal GST; dsDNA, one strand shown. In short, it runs like this:
as §1

Another test addresses T3, GABPA (Homo sapiens, UniProt Q06546 1-454).
T3 sequence: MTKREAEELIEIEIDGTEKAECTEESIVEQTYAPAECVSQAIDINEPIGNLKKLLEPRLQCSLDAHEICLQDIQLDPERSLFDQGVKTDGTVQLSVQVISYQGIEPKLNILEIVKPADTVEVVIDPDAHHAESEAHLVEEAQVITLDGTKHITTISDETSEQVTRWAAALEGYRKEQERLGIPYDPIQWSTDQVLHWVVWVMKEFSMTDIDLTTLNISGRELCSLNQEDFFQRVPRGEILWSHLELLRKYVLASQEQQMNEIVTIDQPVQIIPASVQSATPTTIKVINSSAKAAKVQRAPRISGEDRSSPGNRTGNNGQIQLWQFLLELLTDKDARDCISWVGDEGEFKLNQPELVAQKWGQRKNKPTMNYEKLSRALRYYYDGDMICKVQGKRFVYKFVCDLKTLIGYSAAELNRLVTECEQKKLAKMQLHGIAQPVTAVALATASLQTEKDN
The note with it: protein: recombinant; tags: N-terminal GST; dsDNA, one strand shown. In short, it runs like this:
as §1

The target of the next test is T4, ERG (Homo sapiens, UniProt P11308 1-479).
T4 sequence: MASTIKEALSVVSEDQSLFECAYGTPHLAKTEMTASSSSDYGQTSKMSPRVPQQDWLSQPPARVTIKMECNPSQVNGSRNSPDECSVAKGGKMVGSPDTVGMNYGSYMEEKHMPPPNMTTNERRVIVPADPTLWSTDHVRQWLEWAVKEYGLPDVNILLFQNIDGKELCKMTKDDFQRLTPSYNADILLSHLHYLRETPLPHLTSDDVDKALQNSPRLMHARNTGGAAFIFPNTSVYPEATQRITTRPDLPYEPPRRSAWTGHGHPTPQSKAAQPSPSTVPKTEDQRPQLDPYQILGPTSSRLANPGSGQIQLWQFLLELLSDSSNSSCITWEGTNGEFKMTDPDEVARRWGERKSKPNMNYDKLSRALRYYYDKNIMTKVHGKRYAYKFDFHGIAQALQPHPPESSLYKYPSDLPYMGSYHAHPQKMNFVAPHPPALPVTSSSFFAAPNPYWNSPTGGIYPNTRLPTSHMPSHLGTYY
The note with it: protein: recombinant; tags: N-terminal GST; dsDNA, one strand shown. In short, it runs like this: as §1

For another test, the target named is ELF1 (Homo sapiens, UniProt P32519 1-619). The note with it: protein: recombinant; tags: N-terminal GST; dsDNA, one strand shown. In short, it runs like this:
as §1

In the next test the target is T5, EHF (Homo sapiens, UniProt Q9NZC4 1-300).
T5 sequence: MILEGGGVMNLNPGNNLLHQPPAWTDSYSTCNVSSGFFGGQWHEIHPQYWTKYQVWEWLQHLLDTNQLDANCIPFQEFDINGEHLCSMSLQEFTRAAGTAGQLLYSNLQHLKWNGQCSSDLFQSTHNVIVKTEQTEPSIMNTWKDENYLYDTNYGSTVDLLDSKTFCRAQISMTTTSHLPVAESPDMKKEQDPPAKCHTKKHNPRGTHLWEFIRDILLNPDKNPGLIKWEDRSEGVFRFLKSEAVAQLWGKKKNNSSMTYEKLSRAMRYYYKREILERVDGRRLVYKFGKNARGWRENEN
The note with it: protein: recombinant; tags: N-terminal GST; dsDNA, one strand shown. In short, it runs like this: as §1

In a further test the target is SPI1 (Homo sapiens, UniProt P17947 1-270). The note with it: protein: recombinant; tags: N-terminal GST; dsDNA, one strand shown. In short, it runs like this:
as §1

Another test concerns the target SPIB (Homo sapiens, UniProt Q01892 1-262). The note with it: protein: recombinant; tags: N-terminal GST; dsDNA, one strand shown. In short, it runs like this:
as §1

Another test deals with T6, ELK3 (Homo sapiens, UniProt P41970 1-407).
T6 sequence: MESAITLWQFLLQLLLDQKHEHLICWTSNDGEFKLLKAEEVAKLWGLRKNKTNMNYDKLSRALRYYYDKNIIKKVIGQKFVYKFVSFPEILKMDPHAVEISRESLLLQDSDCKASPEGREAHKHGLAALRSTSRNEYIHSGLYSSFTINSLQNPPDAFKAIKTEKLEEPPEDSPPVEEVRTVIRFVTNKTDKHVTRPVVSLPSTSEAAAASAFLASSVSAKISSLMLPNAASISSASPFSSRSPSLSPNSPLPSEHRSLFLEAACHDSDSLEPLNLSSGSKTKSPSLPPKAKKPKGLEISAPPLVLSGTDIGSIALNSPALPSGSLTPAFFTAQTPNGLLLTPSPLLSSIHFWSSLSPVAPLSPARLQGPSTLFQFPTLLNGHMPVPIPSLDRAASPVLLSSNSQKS
The note with it: protein: recombinant; tags: N-terminal GST; dsDNA, one strand shown. In short, it runs like this:
as §1

A further test has as its target T7, FEV (Homo sapiens, UniProt Q99581 1-238).
T7 sequence: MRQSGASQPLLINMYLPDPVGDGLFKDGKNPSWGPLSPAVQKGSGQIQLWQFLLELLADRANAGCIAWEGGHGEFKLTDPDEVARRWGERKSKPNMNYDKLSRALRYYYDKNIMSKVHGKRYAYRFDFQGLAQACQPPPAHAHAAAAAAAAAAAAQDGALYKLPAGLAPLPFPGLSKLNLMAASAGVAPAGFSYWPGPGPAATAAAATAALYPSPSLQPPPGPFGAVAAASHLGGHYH
The note with it: protein: recombinant; tags: N-terminal GST; dsDNA, one strand shown. In short, it runs like this: as §1

For another test, the target named is ETV5 (Homo sapiens, UniProt P41161 1-510). The note with it: protein: recombinant; tags: N-terminal GST; dsDNA, one strand shown. In short, it runs like this: as §1
Another test deals with HSF1 (Homo sapiens, UniProt Q00613 1-529). The note with it: protein: recombinant; tags: N-terminal GST; chain copies: 3; dsDNA, one strand shown. In short, it runs like this:
as §1

A further test has as its target T8, SPIC (Homo sapiens, UniProt Q8N5J4 1-248).
T8 sequence: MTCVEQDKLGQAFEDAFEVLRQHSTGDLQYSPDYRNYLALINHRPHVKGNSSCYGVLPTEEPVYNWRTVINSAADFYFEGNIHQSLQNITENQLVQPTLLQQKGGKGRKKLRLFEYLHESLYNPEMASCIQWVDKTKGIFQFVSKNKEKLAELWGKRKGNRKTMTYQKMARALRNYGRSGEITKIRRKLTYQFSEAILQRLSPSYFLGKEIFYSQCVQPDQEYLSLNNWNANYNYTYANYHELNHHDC
The note with it: protein: recombinant; tags: N-terminal GST; dsDNA, one strand shown. In short, it runs like this:
as §1

The target of another test is ELF4 (Homo sapiens, UniProt Q99607 1-663). The note with it: protein: recombinant; tags: N-terminal GST; dsDNA, one strand shown. In short, it runs like this:
as §1

The target of the next test is T9, ELK4 (Homo sapiens, UniProt P28324-2 1-405).
T9 sequence: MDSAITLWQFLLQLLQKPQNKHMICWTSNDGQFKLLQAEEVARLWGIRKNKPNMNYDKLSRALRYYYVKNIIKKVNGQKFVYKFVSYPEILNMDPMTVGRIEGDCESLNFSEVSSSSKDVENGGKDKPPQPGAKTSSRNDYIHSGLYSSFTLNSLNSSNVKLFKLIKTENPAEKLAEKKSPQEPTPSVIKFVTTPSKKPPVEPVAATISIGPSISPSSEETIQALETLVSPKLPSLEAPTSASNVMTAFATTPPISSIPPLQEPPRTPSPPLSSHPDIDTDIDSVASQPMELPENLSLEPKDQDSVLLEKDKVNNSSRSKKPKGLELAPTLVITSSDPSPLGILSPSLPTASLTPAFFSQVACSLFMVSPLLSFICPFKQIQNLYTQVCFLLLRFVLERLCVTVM
The note with it: protein: recombinant; tags: N-terminal GST; dsDNA, one strand shown. In short, it runs like this: as §1

In a further test the target is T10, ETV2 (Homo sapiens, UniProt O00321 1-342).
T10 sequence: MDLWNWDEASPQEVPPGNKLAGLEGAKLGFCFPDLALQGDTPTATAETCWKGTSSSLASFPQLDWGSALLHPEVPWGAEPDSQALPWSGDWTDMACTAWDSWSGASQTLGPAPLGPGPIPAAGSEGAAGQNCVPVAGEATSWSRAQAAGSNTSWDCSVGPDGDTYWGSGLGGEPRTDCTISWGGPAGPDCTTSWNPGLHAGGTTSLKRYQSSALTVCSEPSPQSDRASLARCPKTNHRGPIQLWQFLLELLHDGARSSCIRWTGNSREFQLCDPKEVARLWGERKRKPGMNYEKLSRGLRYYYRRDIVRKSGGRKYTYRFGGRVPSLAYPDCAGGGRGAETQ
The note with it: protein: recombinant; tags: N-terminal GST; dsDNA, one strand shown. In short, it runs like this:
as §1

In another test the target is T11, ELF3 (Homo sapiens, UniProt P78545 1-371).
T11 sequence: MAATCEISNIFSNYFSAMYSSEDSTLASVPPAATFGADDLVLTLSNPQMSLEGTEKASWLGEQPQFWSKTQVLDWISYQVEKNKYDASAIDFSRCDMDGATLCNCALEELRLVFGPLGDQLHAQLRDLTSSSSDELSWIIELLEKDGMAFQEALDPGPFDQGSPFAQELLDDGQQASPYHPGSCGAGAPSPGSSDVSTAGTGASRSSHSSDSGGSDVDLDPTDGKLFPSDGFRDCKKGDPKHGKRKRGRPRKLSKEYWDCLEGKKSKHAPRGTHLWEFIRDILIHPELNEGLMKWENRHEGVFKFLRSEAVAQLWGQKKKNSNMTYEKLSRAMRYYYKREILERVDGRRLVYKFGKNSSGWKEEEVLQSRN
The note with it: protein: recombinant; tags: N-terminal GST; dsDNA, one strand shown. In short, it runs like this:
as §1

Another test addresses ETV1 (Homo sapiens, UniProt P50549 1-477). The note with it: protein: recombinant; tags: N-terminal GST; dsDNA, one strand shown. In short, it runs like this:
as §1

ELF4, sequence (Q99607 whole entry): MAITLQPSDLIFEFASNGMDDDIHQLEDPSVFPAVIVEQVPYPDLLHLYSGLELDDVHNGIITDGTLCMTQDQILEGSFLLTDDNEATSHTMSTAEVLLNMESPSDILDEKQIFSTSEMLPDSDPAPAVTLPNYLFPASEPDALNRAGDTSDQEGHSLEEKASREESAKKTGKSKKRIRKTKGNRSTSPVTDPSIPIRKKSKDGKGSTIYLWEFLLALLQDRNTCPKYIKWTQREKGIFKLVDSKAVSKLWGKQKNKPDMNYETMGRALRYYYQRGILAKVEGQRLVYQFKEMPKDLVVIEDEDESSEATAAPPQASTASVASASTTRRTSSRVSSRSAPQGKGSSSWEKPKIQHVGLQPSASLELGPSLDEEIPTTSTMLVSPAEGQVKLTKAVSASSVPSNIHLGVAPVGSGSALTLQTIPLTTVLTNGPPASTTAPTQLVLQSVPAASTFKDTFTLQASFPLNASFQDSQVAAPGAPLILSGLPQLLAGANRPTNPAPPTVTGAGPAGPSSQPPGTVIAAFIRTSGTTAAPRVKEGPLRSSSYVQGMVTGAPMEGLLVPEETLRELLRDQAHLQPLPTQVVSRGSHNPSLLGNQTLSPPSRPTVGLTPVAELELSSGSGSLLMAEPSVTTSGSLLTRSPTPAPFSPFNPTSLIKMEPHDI
SPIB, sequence (Q01892 whole entry): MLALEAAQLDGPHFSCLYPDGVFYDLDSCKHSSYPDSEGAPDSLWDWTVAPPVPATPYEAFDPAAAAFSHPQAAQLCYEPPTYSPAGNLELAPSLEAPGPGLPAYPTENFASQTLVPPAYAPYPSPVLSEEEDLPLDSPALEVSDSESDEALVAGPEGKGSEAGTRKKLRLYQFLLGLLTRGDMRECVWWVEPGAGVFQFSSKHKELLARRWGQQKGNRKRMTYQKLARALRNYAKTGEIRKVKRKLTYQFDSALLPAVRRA
HSF1, sequence (Q00613 whole entry): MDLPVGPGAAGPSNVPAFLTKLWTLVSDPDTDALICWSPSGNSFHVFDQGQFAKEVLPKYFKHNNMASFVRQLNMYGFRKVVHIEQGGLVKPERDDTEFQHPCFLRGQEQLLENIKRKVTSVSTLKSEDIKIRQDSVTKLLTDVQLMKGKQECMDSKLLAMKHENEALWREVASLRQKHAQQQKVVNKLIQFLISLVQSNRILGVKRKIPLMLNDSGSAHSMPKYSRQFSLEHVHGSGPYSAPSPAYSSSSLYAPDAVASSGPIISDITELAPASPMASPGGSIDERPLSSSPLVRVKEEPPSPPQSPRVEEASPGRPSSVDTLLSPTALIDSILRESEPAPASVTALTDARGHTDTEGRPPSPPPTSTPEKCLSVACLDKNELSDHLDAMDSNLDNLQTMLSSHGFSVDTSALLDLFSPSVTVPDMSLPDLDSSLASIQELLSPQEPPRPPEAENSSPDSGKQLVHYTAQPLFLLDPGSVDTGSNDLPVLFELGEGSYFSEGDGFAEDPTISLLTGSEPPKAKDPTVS
ETV5, sequence (P41161 whole entry): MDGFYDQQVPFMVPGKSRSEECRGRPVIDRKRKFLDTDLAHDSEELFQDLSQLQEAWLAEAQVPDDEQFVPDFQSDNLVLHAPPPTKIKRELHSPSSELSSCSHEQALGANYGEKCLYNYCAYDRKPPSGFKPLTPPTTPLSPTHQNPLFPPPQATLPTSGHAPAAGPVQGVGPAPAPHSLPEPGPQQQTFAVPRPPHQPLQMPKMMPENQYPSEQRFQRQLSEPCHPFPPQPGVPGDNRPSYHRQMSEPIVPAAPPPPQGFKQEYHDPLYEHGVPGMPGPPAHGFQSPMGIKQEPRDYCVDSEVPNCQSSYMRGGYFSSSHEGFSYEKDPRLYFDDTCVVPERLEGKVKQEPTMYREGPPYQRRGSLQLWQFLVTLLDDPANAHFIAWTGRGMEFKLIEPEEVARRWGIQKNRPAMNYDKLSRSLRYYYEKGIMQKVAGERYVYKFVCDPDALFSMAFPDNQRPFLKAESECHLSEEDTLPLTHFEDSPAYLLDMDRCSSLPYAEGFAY
ELF1, sequence (P32519 whole entry): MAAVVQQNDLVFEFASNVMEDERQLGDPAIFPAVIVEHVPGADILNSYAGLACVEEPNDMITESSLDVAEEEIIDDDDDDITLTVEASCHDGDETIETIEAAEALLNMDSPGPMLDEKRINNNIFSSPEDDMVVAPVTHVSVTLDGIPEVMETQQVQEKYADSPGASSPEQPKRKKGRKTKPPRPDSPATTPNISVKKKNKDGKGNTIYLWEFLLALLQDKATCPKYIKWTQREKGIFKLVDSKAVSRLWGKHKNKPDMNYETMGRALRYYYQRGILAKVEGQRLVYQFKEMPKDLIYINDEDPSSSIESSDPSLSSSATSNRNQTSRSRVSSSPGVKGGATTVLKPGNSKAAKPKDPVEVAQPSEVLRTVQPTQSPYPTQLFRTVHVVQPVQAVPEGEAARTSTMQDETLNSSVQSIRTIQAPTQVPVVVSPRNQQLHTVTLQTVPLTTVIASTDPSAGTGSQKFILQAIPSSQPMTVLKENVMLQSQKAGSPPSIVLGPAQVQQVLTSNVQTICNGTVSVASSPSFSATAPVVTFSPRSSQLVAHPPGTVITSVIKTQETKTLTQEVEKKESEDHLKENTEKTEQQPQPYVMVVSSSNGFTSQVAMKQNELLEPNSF
ETV1, sequence (P50549 whole entry): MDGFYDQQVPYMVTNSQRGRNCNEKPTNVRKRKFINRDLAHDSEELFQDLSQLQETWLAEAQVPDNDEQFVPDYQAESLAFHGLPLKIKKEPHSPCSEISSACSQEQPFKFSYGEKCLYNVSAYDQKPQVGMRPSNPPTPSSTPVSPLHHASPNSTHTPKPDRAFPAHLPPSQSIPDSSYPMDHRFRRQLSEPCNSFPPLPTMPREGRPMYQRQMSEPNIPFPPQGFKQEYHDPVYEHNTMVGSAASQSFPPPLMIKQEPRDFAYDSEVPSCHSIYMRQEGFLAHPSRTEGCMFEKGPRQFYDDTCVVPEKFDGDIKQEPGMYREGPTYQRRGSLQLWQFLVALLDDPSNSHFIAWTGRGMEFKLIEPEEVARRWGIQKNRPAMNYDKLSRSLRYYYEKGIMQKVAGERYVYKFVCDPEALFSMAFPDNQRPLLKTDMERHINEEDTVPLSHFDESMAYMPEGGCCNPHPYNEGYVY

Take ATGTGG: the binding signal in the test with FLI1 is 1.08 fold enrichment (6-mer frequency, TF over GST control); with ELK1 it was 1.05 fold enrichment (6-mer frequency, TF over GST control); with GABPA it was 1.11 fold enrichment (6-mer frequency, TF over GST control); with ERG, 1.21 fold enrichment (6-mer frequency, TF over GST control); in the test with ELF1, 1.18 fold enrichment (6-mer frequency, TF over GST control); with EHF it was 1.23 fold enrichment (6-mer frequency, TF over GST control). For the same sequence, the binding signal was 1.02 fold enrichment (6-mer frequency, TF over GST control) with SPI1; 1.31 fold enrichment (6-mer frequency, TF over GST control) with SPIB; 1.1 fold enrichment (6-mer frequency, TF over GST control) with ELK3; 1.2 fold enrichment (6-mer frequency, TF over GST control) with FEV; 1.09 fold enrichment (6-mer frequency, TF over GST control) with ETV5; 1.04 fold enrichment (6-mer frequency, TF over GST control) with HSF1. Further, the binding signal was 1.18 fold enrichment (6-mer frequency, TF over GST control) with SPIC; 1.15 fold enrichment (6-mer frequency, TF over GST control) in the test with ELF4; 1.27 fold enrichment (6-mer frequency, TF over GST control) in the test with ELK4; 1.28 fold enrichment (6-mer frequency, TF over GST control) in the test with ETV2; 1.26 fold enrichment (6-mer frequency, TF over GST control) in the test with ELF3; 1.12 fold enrichment (6-mer frequency, TF over GST control) in the test with ETV1.
